PubChem BioAssay AID777 (Sanford-Burnham Center for Chemical Genomics, 2007)
Among all 96,000 compounds or so, about 19,000 (20%) were called active. Only a sample is shown. Values without a mark were called inactive.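 Rule for the calls: active = blocking of liver enzyme CYP2C9 beyond about 50% at 5 µM (limit read from the data); inactive = the rest.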

These compounds were tested against Cytochrome P450 2C9 (Homo sapiens) (UniProt P11712) (assay: blockers of cytochrome P450 2C9 activity – biochemical, luminescence, ADME assay, primary screen (AID 777)). Details: CYP2C9 Supersomes, luciferin-H conversion, at 5 µM, hits give high values.
Chain of Cytochrome P450 2C9 (Homo sapiens) (P11712 whole entry, looked up): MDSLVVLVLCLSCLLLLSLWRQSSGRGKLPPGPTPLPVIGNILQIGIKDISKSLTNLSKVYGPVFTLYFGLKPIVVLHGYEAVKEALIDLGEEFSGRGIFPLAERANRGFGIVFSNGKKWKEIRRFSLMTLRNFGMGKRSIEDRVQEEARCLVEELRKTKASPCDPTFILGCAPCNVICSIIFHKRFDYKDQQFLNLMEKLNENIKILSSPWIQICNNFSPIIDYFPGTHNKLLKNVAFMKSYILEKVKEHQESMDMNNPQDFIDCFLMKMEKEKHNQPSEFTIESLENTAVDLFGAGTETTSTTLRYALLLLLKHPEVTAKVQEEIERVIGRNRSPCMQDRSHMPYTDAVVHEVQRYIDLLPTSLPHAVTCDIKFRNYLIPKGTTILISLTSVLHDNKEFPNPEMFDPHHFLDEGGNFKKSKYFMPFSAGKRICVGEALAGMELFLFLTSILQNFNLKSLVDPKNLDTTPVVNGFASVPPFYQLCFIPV
For `N#Cc1c2c(c(-c3ccccc3)[nH]c1=O)CCCC2`, the inhibition was -12.7%. Work on `Cc1cccc2c(=O)n3c(nc12)CCCCC3` yielded an inhibition of 21%. In the case of `CCc1nc(C)ccc1OCC(=O)N(CC)CC`, the inhibition is reported as -6.3%. For `CC(=O)Nc1cccc(Oc2cc(C#N)c(C#N)cc2N2CCOCC2)c1`, the inhibition was 61.5% (active). `Cn1c(Cn2nnc3ccccc32)nnc1SCC(=O)c1ccccc1F` gave an inhibition of 28.6%. In the case of `O=c1oc2c(Cl)cc(Cl)cc2cc1-c1nnc(Nc2ccccc2F)s1`, the inhibition is reported as -4.3%. With `c1cc(-n2cnnn2)ccc1NC1=NCCC1` the inhibition was -26.8%. Work on `COc1ccc(NC(=O)CN2CCN(S(=O)(=O)c3ccc(F)cc3)CC2)cc1Cl` yielded an inhibition of 17.3%. For `COC(=O)C1=C(Nc2ccc(OC)cc2)C=C(C)C(C(=O)OC)C1c1ccc(C)cc1` (centres undefined), the inhibition was 51.9% (active). Work on `Cc1ccc(N2CCN(C3=NC(=O)/C(=C\c4cccs4)S3)CC2)cc1` yielded an inhibition of -127%. With `Cn1ccs/c1=N\S(=O)(=O)c1ccc(C(C)(C)C)cc1` the inhibition was 67.2% (active). `Cc1cc(Nc2ccccc2)nc(N)n1` gave an inhibition of -6.6%. With `COC(=O)c1ccccc1Sc1c(/C=N/OCc2ccc(Cl)cc2)c(C(F)(F)F)nn1C` the inhibition was 89.6% (active). With `Cc1ccc(CCN2CC(C(=O)O)CC2=O)cc1` (centres undefined) the inhibition was 53.7% (active). For `COC(=O)c1cc(C(=O)OC)cc(N2C(=O)CC(N3CCN(c4ccccc4)CC3)C2=O)c1` (centres undefined), the inhibition was 49%. In the case of `Cn1c(=O)n(CCc2ccccc2)c(=O)c2c1nc1n2CCCN1c1ccccc1`, the inhibition is reported as 14.3%. `CNS(=O)(=O)c1cnccc1N1CCN(c2cccc(C)c2)CC1` was tested, and the inhibition was 57.7% (active). Work on `COc1cccc(C(=O)NNC(=O)c2ccccc2Br)c1` yielded an inhibition of -182%. Work on `O=C(Nc1cc(N2CCOCC2)ncn1)NC1(C(F)(F)F)Oc2ccc(Cl)cc2O1` (centres undefined) yielded an inhibition of 21.6%. Work on `CC(=NCc1ccc2c(c1)OCO2)C1=C(O)c2ccccc2C1=O` yielded an inhibition of 28.1%. With `CCOC(=O)N1CCC(NC(=O)c2cnn3ccccc23)CC1` the inhibition was 9.8%. In the case of `O=C(O)C1CCCN(S(=O)(=O)c2cccc3cccnc23)C1` (centres undefined), the inhibition is reported as -20.2%. `Cc1cccc(N2CCN(C(c3ccccc3)c3nnnn3CC3CCCO3)CC2)c1C` (centres undefined) gave an inhibition of 37.3%. In the case of `O=S(N1CCCCCC1)C12CC3CC(CC(C3)C1)C2` (centres undefined), the inhibition is reported as 9.9%. For `C=CCNC(=O)c1cc2nc(C3CC3)cc(C(F)F)n2n1`, the inhibition was 40%. `Cc1ccccc1-n1c(C)cc(/C=N/NC(=O)c2ccc(CN3CCOCC3)cc2)c1C` was tested, and the inhibition was 31.2%. `COc1ccc(C(=O)Nc2ccc(S(=O)(=O)Nc3onc(C)c3C)cc2)cc1OC` showed an inhibition of 1.2%. `CCCCN=C1N/C(=C\c2ccco2)C(=O)N1c1ccccc1` gave an inhibition of 2.2%. With `O=C(OCc1cc2ccccc2[nH]c1=O)c1cccnc1` the inhibition was 12.7%. `CCOC(=O)C1CCN(C(=O)C2CCN(S(=O)(=O)c3c(C)noc3C)CC2)CC1` was tested, and the inhibition was 10.2%. With `CCC(C)Sc1nc2c(c(=O)[nH]c(=O)n2C)n1CC(O)COc1cccc2ccccc12` (centres undefined) the inhibition was 24%. Work on `C=CCN(N=Nc1cccc([N+](=O)[O-])c1)c1cccc([N+](=O)[O-])c1` yielded an inhibition of 46.4%. In the case of `COc1ccccc1N1CCN(C(=O)c2cc3c(-c4ccc(Cl)cc4)nn(C)c3s2)CC1`, the inhibition is reported as 97.6% (active). With `CSCCC1NC2(C(=O)Nc3ccc(Cl)cc32)[C@@H]2C(=O)N(C3CCCC3)C(=O)[C@H]12` (some centres undefined) the inhibition was 76.1% (active). Work on `c1ccc(-c2oc3ncnc(N4CCOCC4)c3c2-c2ccccc2)cc1` yielded an inhibition of 18.1%. With `CCOc1ccc(-c2nnc(-c3ccco3)o2)cc1` the inhibition was 31.6%. Work on `CCOc1cc(N2CCOCC2)c(OCC)cc1NC(=O)COc1cccc2cccnc12` yielded an inhibition of 0%. `Cc1nc2ccc(NC(=O)C(F)(F)F)cc2o1` gave an inhibition of 4.8%. `COc1ccc(-n2c(SC)nc(O)cc2=O)cc1` gave an inhibition of -81.1%. `CCC(=O)c1ccc(OCC(O)CN2C(=O)NC(C)(C)C2=O)cc1` (centres undefined) was tested, and the inhibition was 0.4%. For `COc1ccc(OC)c(-n2cc3c(=O)n(C)c(=O)n(C)c3c2)c1`, the inhibition was 78.8% (active). `Clc1ccc(Nc2nc(-c3cccs3)cs2)nc1` gave an inhibition of 11.8%. `Cc1ccc(C2C(C#N)C(C#N)N3CCCN23)cc1` (centres undefined) showed an inhibition of -8.1%. In the case of `CCc1c(-c2ccccc2)nc(N)c(C#N)c1-c1cccs1`, the inhibition is reported as 21.7%. For `COC(=O)c1sccc1NC(=O)CCC1CCCC1`, the inhibition was -11.7%. Compound `O=c1cc(O)nc(SCc2ccccc2Cl)[nH]1` has an inhibition of 37%. Compound `Cc1ccc(C)c(S(=O)(=O)N2CC(=O)Nc3ccccc32)c1` has an inhibition of 12.1%. With `O=C(NCC1CCCO1)/C(=C\c1ccco1)NC(=O)c1ccccc1` (centres undefined) the inhibition was -18.8%. `COC(=O)CCSc1cc([N+](=O)[O-])cc2c1c(C1OCCS1)nn2-c1ccccc1` (centres undefined) gave an inhibition of 34.3%. With `COc1ccc(C(=O)c2oc3ccc(Br)cc3c2NC(C)=O)cc1` the inhibition was 1.7%. `O=C(CSCc1cccs1)N1CCCC1` was tested, and the inhibition was -22.8%. In the case of `CC(Oc1ccc2ccccc2c1)C(=O)NNC(=S)NC(=O)c1ccco1` (centres undefined), the inhibition is reported as 85.3% (active). For `Cn1c(=O)c2c(ncn2CC(COCc2ccccc2Cl)OCc2ccccc2Cl)n(C)c1=O` (centres undefined), the inhibition was 21.3%. With `COCCOC(=O)C1=C(C)NC(=O)CC1c1cc2c(cc1Br)OCO2` (centres undefined) the inhibition was 8.2%. In the case of `O=C(Nc1c(C(=O)N2CCCCC2)cnn1-c1ccccc1)c1ccco1`, the inhibition is reported as -0.7%. With `Cc1nnc(NC(=O)Nc2ccc(Cl)c(Cl)c2)s1` the inhibition was 48.4%. `Cc1ccc(-n2nc3c(c2NC(=O)CCC2CCCCC2)CS(=O)C3)cc1` (centres undefined) was tested, and the inhibition was 12%. For `Cc1cc([N+](=O)[O-])c(-c2ccc(/C=N/n3cnnc3)o2)cc1Cl`, the inhibition was 77% (active). Compound `Cc1ccc(C)n1C(Cc1ccccc1)C(=O)O` (centres undefined) has an inhibition of 28.3%. In the case of `CCOc1ccccc1NC(=O)CCN1CCN(S(=O)(=O)c2ccc(OC)cc2)CC1`, the inhibition is reported as 41.4%. Work on `CCOc1cc(C(=O)Nc2ncccn2)cc(OCC)c1OCC` yielded an inhibition of 3.1%. Work on `O=C(O)c1cscn1` yielded an inhibition of -3.7%. `O=C(Cc1ncc(C(F)(F)F)cc1Cl)Nc1cccc(Br)c1` was tested, and the inhibition was 24.9%. For `CC(=O)Nc1ccc(NS(=O)(=O)c2cc(C)sc2C)cc1`, the inhibition was 56.5% (active). `CC(=NCc1ccco1)C1=C(O)c2ccccc2C1=O` was tested, and the inhibition was 78.9% (active). With `Cc1nn(Cc2ccccc2Cl)c(C)c1NC(=O)Cn1nc([N+](=O)[O-])c(Cl)c1C` the inhibition was 11%. With `O=C(CN1C(=O)NC2(CCCC2)C1=O)Nc1ccc(F)c(F)c1F` the inhibition was -34.9%. In the case of `CCc1ccccc1NC(=O)CSc1nnc([C@@H](NC(=O)OC(C)(C)C)C(C)CC)o1` (some centres undefined), the inhibition is reported as 66.7% (active). Compound `COc1ccccc1NC(=O)c1ccc2nc(N3C(=O)CCC3=O)sc2c1` has an inhibition of -32%. In the case of `CC(C)(C)NC(=O)Cn1nnc(-c2ccccc2Cl)n1`, the inhibition is reported as -42.7%. For `COC(=O)c1ccc(C(=O)Nc2cc(Cl)ccc2Cl)cc1NC(=O)c1ccccc1C`, the inhibition was -13.7%. With `COc1ccc(-c2[nH]nc(-c3ccccc3)c2-c2nc3ccccc3[nH]2)cc1` the inhibition was 10%. With `CN1C(=O)c2ccc(NC(=O)C3CCCCC3)cc2C1=O` the inhibition was 3.3%. `O=C(Nc1cccc2ncccc12)c1ccc(-c2ccc(Cl)cc2Cl)o1` was tested, and the inhibition was 5.6%. `OCCNCCCCOc1ccccc1F` showed an inhibition of -0.4%. For `COCCn1c(CN(Cc2ccccc2)Cc2ccccc2)nc2c1c(=O)n(C)c(=O)n2C`, the inhibition was 96.4% (active). `CCCn1nnc2sc3c(c2c1=O)CCC(C)C3` (centres undefined) gave an inhibition of 10.3%. With `Cc1ccc(Nc2nc(CSc3nnnn3-c3ccccc3)cc(=O)[nH]2)cc1` the inhibition was 42.5%. Work on `Cc1cc(=O)n2c3c(cccc13)CCC2` yielded an inhibition of -60.9%. In the case of `CC(C)=CC(=O)Nc1nnc(-c2ccc(F)cc2)s1`, the inhibition is reported as 9%. For `NC(=O)COc1ccc(/C=N/NC(=O)C2CCCN2S(=O)(=O)c2ccc(Cl)cc2)cc1` (centres undefined), the inhibition was 67.3% (active). `Cc1cccc(N2C(=O)SC(N(CC(=O)O)c3cccc(C)c3)C2=O)c1` (centres undefined) gave an inhibition of 30.8%. In the case of `O=C1c2ccccc2C(=O)N1CCCc1nc(-c2ccccc2)no1`, the inhibition is reported as 24.2%. Work on `CCn1c(SCC(=O)Nc2ccc(S(=O)(=O)Nc3onc(C)c3C)cc2)nnc1-c1ccccc1` yielded an inhibition of 18.2%. With `COc1cccc(-n2cc(C(=O)O)c3ccccc3c2=O)c1` the inhibition was 0.5%. Compound `CCOC(=O)c1[nH]c2ccc(C)cc2c1N=C(C)N(C)C` has an inhibition of -7.9%. In the case of `O=S(=O)(NCc1ccccn1)c1ccc(F)cc1`, the inhibition is reported as -1.3%. In the case of `O=C(COC(=O)c1ccccc1C(=O)c1ccccc1)c1ccco1`, the inhibition is reported as 90.4% (active). Work on `CCn1c(Cc2ccccc2)nnc1SCc1nc2ccccc2c(=O)[nH]1` yielded an inhibition of -61.8%. In the case of `CC1CCN(c2oc(-c3ccccc3F)nc2C#N)CC1`, the inhibition is reported as 80% (active). Compound `CCCC(=O)Nc1ccccc1N1CCN(C(=O)c2ccccc2)CC1` has an inhibition of 35.7%. With `O=C(COc1ccc(F)cc1)N(CC1=CCS(=O)(=O)C1)c1ccccc1` the inhibition was -18.6%. With `CSCCC(NC(=O)c1ccc(=O)n(C)n1)c1nc2ccccc2[nH]1` (centres undefined) the inhibition was 10.3%. With `CCN(CCCNC(=O)C1CCN(S(=O)(=O)c2cnc[nH]2)CC1)c1ccccc1` the inhibition was 81.8% (active). In the case of `Cc1cc2c(c(=O)n1C)C(C(C)C)C(C#N)=C(N)O2` (centres undefined), the inhibition is reported as 9.3%. For `COC(=O)C(NC(C)=O)(Nc1nc2c(s1)CCCC2)C(F)(F)F` (centres undefined), the inhibition was 26.9%. `O=c1cc(CO)oc(CN2CCC(Cc3ccccc3)CC2)c1O` showed an inhibition of 4.2%. With `CCc1cccc2c(C=C(C#N)C#N)cn(CC(=O)N3CCCCC3)c12` the inhibition was 0%. For `C=CCNC(=O)CCCC(=O)NCC=C`, the inhibition was 8.2%.
